Screen size: about 330,000 compounds; about 4,400 (1.3%) were called active. Shown is part of a subset that was picked to be rich in actives. Values without a mark were called inactive.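 Rule for the calls: active = growth inhibition of the mutant yeast at or above 50%; inactive = the rest.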
Assay: growth inhibition of tim23-1 ts yeast – luminescence, uHTS, primary screen (AID 463212);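 note: temperature-sensitive mutant grown at 25 °C; plate controls were DMSO-treated mutant yeast for no effect and medium wells lacking yeast for full effect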
Conditions: S. cerevisiae tim23-1 growth, BacTiter-Glo luminescence, 24 h; at 20 µM; active compounds read high
In the case of `CCc1ccc(C2C(C#N)=C(N)N(N3CCOCC3)C3=C2C(=O)CC(C)(C)C3)s1` (stereo not given), the inhibition is reported as 5.14%. `CCCn1c(N)c(C(=O)CSc2nnc3n2CCCCC3)c(=O)[nH]c1=O` gave an inhibition of 7.27%. For `Cc1ccc2nc(-c3ccc(NC(=O)c4cccnc4)cc3)oc2c1`, the inhibition was 52% (active). For `COc1ccc(/C=N/Nc2ccccc2C(=O)O)cc1`, the inhibition was 17%. With `Fc1ccc2cnc(-c3ccccc3)cc2c1` the inhibition was 31.1%. In the case of `Cc1occc1C(=O)N/N=C/c1ccc(-c2cccc([N+](=O)[O-])c2)o1`, the inhibition is reported as 26%. With `COc1ccc(S(=O)(=O)N2CCOCC2)cc1NC(=O)CSc1cc(C)ccc1C` the inhibition was 7.5%. Work on `CC(OC(=O)c1ccc2ccccc2n1)C(=O)c1ccccc1` (stereo not given) yielded an inhibition of 10.7%. In the case of `CCOCCCNC(=O)Cc1cc(=O)[nH]c(=O)[nH]1`, the inhibition is reported as -8.09%. For `Cc1ccc(C2CC(=O)NC(SCC(=O)OCc3ccccc3)=C2C#N)o1` (stereo not given), the inhibition was 59.1% (active). Compound `O=C1C(=O)N(CCCO)C(c2ccccc2)/C1=C(\O)c1ccc(Br)cc1` (stereo not given) has an inhibition of 6.61%. For `COc1ccc(-c2nn(-c3ccccc3)cc2/C=N/Nc2ccccn2)cc1OC`, the inhibition was 45.7%. In the case of `CN(C(=O)COC(=O)CNC(=O)C12CC3CC(CC(C3)C1)C2)c1ccccc1`, the inhibition is reported as 3.66%. In the case of `Cc1ccc(S(=O)(=O)NC(C)C(=O)NCc2ccc(Cl)cc2)cc1` (stereo not given), the inhibition is reported as -2.23%. With `O=[N+]([O-])c1ccc2c(c1)Nc1nc3ccccc3nc1N2` the inhibition was 59.9% (active). With `Cc1cccc(N2CCN(C(=O)c3cc4c(=O)[nH]c5ccccc5c4n3C)CC2)c1C` the inhibition was 13%. For `N/C(Cc1ccc([N+](=O)[O-])cc1)=N\OC(=O)COc1ccc2ccccc2c1`, the inhibition was 60.5% (active). In the case of `O=C1C=C(c2cccc(Cl)c2O)C[C@@H](c2ccc(F)cc2)C1`, the inhibition is reported as 63.4% (active). `COc1cc(/C=C2\SC(=O)NC2=O)ccc1OCc1ccc(Cl)nc1` showed an inhibition of -2.95%. `COc1ccc(/C=C2/C(=O)OCc3cc(OC)c(OC)cc32)c(OC)c1` gave an inhibition of 23.4%. Compound `CCOC(=O)c1ccc(NC(=O)c2cccnc2)cc1` has an inhibition of 13.2%. For `CCCCn1c(O)c(N=NC(=O)Cn2c(C(F)(F)F)nc3ccccc32)c2ccccc21`, the inhibition was -27.6%. `Cc1cccc(N2C(=O)SC(SC(=Nc3ccccc3)Nc3ccccc3)C2=O)c1` (stereo not given) showed an inhibition of 49.6%. In the case of `CCC[C@H]1CCCC/C=C\CCCC(=O)OCCN1C(=O)OC(C)(C)C`, the inhibition is reported as 9.84%. Compound `O=C(Nc1ccccc1F)c1ccccc1-c1ccc(C(F)(F)F)cc1` has an inhibition of 16%. `COc1ccc2nc3n(c(=O)c2c1)-c1cc(C)ccc1C(=O)NC3Cc1ccc(O)cc1` (stereo not given) gave an inhibition of -6.13%. In the case of `Cc1cccc(C)c1NC(=O)C(c1ccccc1)N1CC(=O)Nc2ccccc21` (stereo not given), the inhibition is reported as 21.3%. `CC1CN(C(=O)c2ccc([N+](=O)[O-])s2)CC(C)O1` (stereo not given) showed an inhibition of 13.9%. `CN(CC(=O)Nc1ccccc1[N+](=O)[O-])Cc1ccc(Br)cc1` gave an inhibition of 1.11%. Work on `COC(C[C@H](O)CC(=O)[C@@H](C)OCc1ccccc1)OC` yielded an inhibition of 8.93%. In the case of `O=C1CCC[C@@H]2CC(N3CCCCC3)C[C@@H]3CCN1[C@H]23` (stereo not given in full), the inhibition is reported as 29.3%. `O=C(Nc1ccccc1N1CCOCC1)c1ccncc1` showed an inhibition of -8.11%. Compound `CC(C)OC(=O)Cn1nc(C(F)(F)F)c2c1CCCC2` has an inhibition of -5.77%. Compound `COc1ccccc1C1=CC(=O)C[C@H](c2ccc(F)cc2)C1` has an inhibition of 35.3%. `COCCCNC(=O)C1CCN(c2ccc(N3CCOCC3)nn2)CC1` gave an inhibition of 16.9%. For `O=[N+]([O-])c1ccc2oc(-c3cccc(O)c3)nc2c1`, the inhibition was 29.8%. In the case of `CCCCNC(=O)CCn1c(=O)c2ccccc2n(Cc2cc(C)ccc2C)c1=O`, the inhibition is reported as -7.13%. In the case of `O=C1CSC(=S)N1c1ccc(Cl)c(Cl)c1`, the inhibition is reported as 53.7% (active). With `Cc1ccc(C(=O)Nc2ccc(NC(=O)c3cccs3)cc2)c(C)c1` the inhibition was 11.9%. `O=C(c1ccco1)N1CCN(C(=O)C2CCCN(S(=O)(=O)c3cccc4nsnc34)C2)CC1` (stereo not given) showed an inhibition of 9.26%. `COC(=O)c1ccccc1NC(=O)CSc1nc2c(c(=O)[nH]1)CCC2` showed an inhibition of 16%. Compound `CC(=O)NC(=S)Nc1ccc(NC(=O)c2cccnc2)cc1` has an inhibition of 16.1%. With `Cc1c([N+](=O)[O-])c(N)nn1C` the inhibition was -8.73%. With `CCc1noc(C)c1C(=O)Nc1nc(-c2ccccc2)cs1` the inhibition was 22.5%. In the case of `CN(C(=O)CC(NC(=O)c1ccccc1)(c1ccccc1)c1ccccc1)c1ccccc1`, the inhibition is reported as 51.5% (active). `CCOC(=O)N/N=C/c1cccnc1` showed an inhibition of 4.17%. In the case of `Cc1ccc(OCCCCN2CCCCC2)c(Br)c1`, the inhibition is reported as 16.7%. With `CCC(=O)N1CCN(c2ccccc2NC(=O)COc2cccc(C)c2C)CC1` the inhibition was 13.7%. With `COc1cc(NC(=O)c2cccs2)ccc1NC(=O)c1ccccc1Cl` the inhibition was 55.3% (active). In the case of `CCC(C)c1ccc(NC(=O)COC(=O)C2CCCC2)cc1` (stereo not given), the inhibition is reported as 56.9% (active). In the case of `COc1ccc(/C(N)=N/OC(=O)Cc2ccccc2)cc1`, the inhibition is reported as 21.8%. Compound `CC(C)CC(=O)N1CCN(Cc2ccccc2Br)CC1` has an inhibition of 1.68%. Work on `CC(C)(C)OC(=O)CNC(=O)c1[nH]cnc1C(=O)N[C@@H](CCCCN)C(=O)OC(C)(C)C` yielded an inhibition of -2.18%. For `CCOC(=O)N1CCN(CC(=O)n2c(C)c(C)c3ccccc32)CC1`, the inhibition was 30.5%. `O=C(NCCSc1ncc(-c2ccccc2)[nH]1)c1ccco1` showed an inhibition of -8.72%. With `COc1ccc(/C=N/N(C)C2=NS(=O)(=O)c3ccccc32)cc1OC` the inhibition was 1.27%. With `NC(=O)c1cc(-c2cccnc2)nc2ccc(Br)cc12` the inhibition was -4.37%. In the case of `O=C(N/N=C/c1cccc(OCc2ccccc2)c1)c1ccc(Br)o1`, the inhibition is reported as 47.5%. In the case of `Cc1[nH]c2ccccc2c1/C=C(/C#N)C(=O)NC(C)C`, the inhibition is reported as 10.2%. For `Cc1ccsc1C1C(C#N)=C(N)OC2=C1C(=O)CC(C)(C)C2` (stereo not given), the inhibition was 15.8%. `CCCNC(=O)Nc1ccccc1C(=O)Nc1ccc(OC)cc1` gave an inhibition of 11%. Compound `CCc1ccc(Oc2nc([N+](=O)[O-])nn2C)cc1` has an inhibition of 27.6%. Compound `O=C(NOCc1ccccc1)c1cccc([N+](=O)[O-])c1` has an inhibition of 40.8%. `COc1cc(NS(=O)(=O)c2ccc(NC(=O)c3ccc(S(=O)(=O)N4CCCCC4)cc3)cc2)ncn1` showed an inhibition of 3.91%. Work on `Cc1ccccc1N1C(=O)C(Oc2ccc(Cl)cc2)C1CNCC1CCCO1` (stereo not given) yielded an inhibition of 32.6%. `O=C(CCCN1C(=O)CCC1=O)Nc1ccc(Cl)c(C(F)(F)F)c1` showed an inhibition of -4.71%. In the case of `COC(=O)c1ccc(-c2c(-c3ccccc3)ncc3cc(OC)c(OC)cc23)cc1`, the inhibition is reported as 18.9%. In the case of `O=C(Nc1ccccc1)c1ccc2c(c1)OCCCO2`, the inhibition is reported as 51% (active). With `Oc1ccc2ccccc2c1C=Nc1ccccc1` the inhibition was 53.2% (active). In the case of `C=CCOc1ccc(/C=C2/C(=O)ON=C2C)cc1OCC`, the inhibition is reported as 22.6%. For `Cn1c2ccccc2c2c(C(=O)N3CCN(c4ccc(F)cc4)CC3)cn(C3CCCC3)c(=O)c21`, the inhibition was 31.3%. In the case of `CC1Sc2ccc(C(=O)NCc3ccccc3Cl)cc2NC1=O` (stereo not given), the inhibition is reported as 9.69%. Work on `COc1ccc(-n2cnc3cc(C(=O)NC4CCCC4)ccc32)cc1` yielded an inhibition of 17.7%. With `Cc1cccc(Oc2c([N+](=O)[O-])c(=O)n(C)c3ccccc23)c1` the inhibition was 56% (active). For `O=C1CN(c2nc(-c3ccccc3)c3cc(Br)ccc3n2)c2ccccc2N1`, the inhibition was 4.72%. In the case of `CC1=NN(C(N)=S)C(=O)C1N=Nc1cc(Cl)ccc1Cl` (stereo not given), the inhibition is reported as 36.9%. Work on `Cc1ccccc1NC(=S)NNC(=O)c1cccc(Br)c1` yielded an inhibition of 14.7%. For `O=C(Oc1c(-c2ccco2)oc2ccccc2c1=O)c1cccnc1`, the inhibition was 51.2% (active). For `Clc1cccc(-c2nc(NCC3CCCO3)c3ccccc3n2)c1` (stereo not given), the inhibition was 28.9%. In the case of `O=C(Oc1ccc([N+](=O)[O-])cc1)c1ccc2ccccc2n1`, the inhibition is reported as 69.8% (active). Work on `Cc1cccc(-c2nnc(SCC(=O)O)n2Cc2ccccc2)c1` yielded an inhibition of 1.27%. `Cc1cccc(CC(=O)N2CCN=C2SCc2ccc([N+](=O)[O-])cc2)c1` gave an inhibition of -3.28%. `O=C(NC(=S)NC1CCSC1=O)c1ccccc1F` (stereo not given) gave an inhibition of -11.9%. With `Cc1cc(C)cc(C(=O)OCC(=O)NCCNC(=O)COC(=O)c2cc(C)cc(C)c2)c1` the inhibition was 2.3%. Compound `Cc1cc(NC(=O)CSC2=NS(=O)(=O)c3cc(Cl)ccc3N2)no1` has an inhibition of 11.8%. In the case of `O=C(Nc1nc(-c2ccco2)c(-c2ccco2)s1)c1ccco1`, the inhibition is reported as 69.5% (active). Work on `O=C(CO/N=C/c1ccc(OC(F)F)cc1)NCc1ccc(F)cc1` yielded an inhibition of 8.87%. In the case of `Clc1ccc(Nc2ccc3ccccc3n2)cc1`, the inhibition is reported as 84.8% (active). In the case of `O=c1c2cc(Br)ccc2nc(-c2cccc(Cl)c2)n1O`, the inhibition is reported as 65.8% (active). Work on `Cc1ccc(C(=O)NCC(=O)NCc2cc(=O)n(C)c(=O)n2C)cc1` yielded an inhibition of 16.1%. For `COc1cc(Br)cc(/C=N/c2ncn[nH]2)c1O`, the inhibition was 72.2% (active). `O=C(CNC(=O)C1COc2ccccc2O1)N/N=C/c1cc(Br)c(O)c(Br)c1` (stereo not given) gave an inhibition of 12.1%. With `Cc1onc(NC(=O)c2ccc([N+](=O)[O-])o2)c1Br` the inhibition was 55.6% (active). For `O=C(/C(=C/c1cccc(Cl)c1)c1nc2ccccc2[nH]1)c1ccccc1`, the inhibition was 44.9%. Work on `CC(=O)n1c(C=Nc2ccccc2)c(O)c2ccccc21` yielded an inhibition of 10.8%.
